From PubChem BioAssay (NCI)
The panel holds about 79,000 compounds, 15% with a hit somewhere; the sample as a whole holds those more often. Activity calls are given as the source filed them. Rule as the data show it: active = growth inhibition above about 70%; inactive = the rest.

Tests used:
[1] = NCI Yeast Anticancer Drug Screen. Data for the mec2-1 strain (AID 157); conditions: S. cerevisiae mec2-1 strain, hits give high values
Outline: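 Mutant yeast (mec2-1) grown with compound; growth inhibition relative to vehicle control reported.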

[2] = NCI Yeast Anticancer Drug Screen. Data for the rad14 strain (AID 159);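 also: 0% = growth of vehicle-treated control cultures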; conditions: S. cerevisiae rad14 strain growth inhibition, hits give high values
Outline: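 A mutant yeast strain defective in DNA damage repair is treated with compound; inhibition of its growth is scored against untreated, vehicle-exposed cultures.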

[3] = NCI Yeast Anticancer Drug Screen. Data for the sgs1 mgt1 strain (AID 161);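 also: 0% = growth of cultures given vehicle only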; conditions: S. cerevisiae sgs1 mgt1 strain, hits give high values
Outline: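 Compounds are added to genetically altered yeast, and growth is compared with cultures given vehicle alone to give percent inhibition.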

[4] = NCI Yeast Anticancer Drug Screen. Data for the CLN2oe strain (AID 163);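 also: 0% = growth of vehicle-only control cultures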; conditions: S. cerevisiae CLN2oe strain, hits give high values
Outline: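 Compounds are applied to yeast harbouring a defined cell-cycle control change; reduced growth compared with vehicle-treated controls gives the value.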

[5] = NCI Yeast Anticancer Drug Screen. Data for the cln2 rad14 strain (AID 165);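 also: 0% = growth equal to vehicle treated cultures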; conditions: S. cerevisiae cln2 rad14 strain, hits give high values
Outline: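 Readout is yeast growth inhibition versus vehicle-treated controls, using a strain with cln2 and rad14 alterations exposed to compound.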

[6] = NCI Yeast Anticancer Drug Screen. Data for the bub3 strain (AID 167); conditions: S. cerevisiae bub3 mutant strain, hits give high values
Outline: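 Steps: expose the mutant yeast strain to compound; grow alongside vehicle-treated cultures; measure growth; express inhibition against the vehicle cultures.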

[7] = NCI Yeast Anticancer Drug Screen. Data for the wt2 strain (AID 169);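 also: 0% = growth of vehicle-treated yeast cultures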; conditions: S. cerevisiae wt2 strain growth inhibition, hits give high values
Outline: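 Against vehicle-treated controls, the growth of yeast exposed to each compound was compared, and the inhibition was recorded.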

[8] = NCI Yeast Anticancer Drug Screen. Data for the mlh1 strain (AID 171);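 also: 0% = growth of vehicle-treated control cultures of the same strain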; conditions: S. cerevisiae mlh1 strain growth inhibition, hits give high values
Outline: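 Measured: yeast growth. Reference: vehicle-treated controls. Organism: strain with a defined alteration affecting DNA damage repair or cell cycle control, treated with compound.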

[9] = NCI Yeast Anticancer Drug Screen. Data for the sgs1 strain (AID 173);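 also: 0% = growth of vehicle-only control cultures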; conditions: S. cerevisiae sgs1 mutant, hits give high values
Outline: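 Each compound was added to cultures of the altered yeast strain. Growth was recorded, and inhibition was derived by comparison with vehicle controls.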

[10] = NCI Yeast Anticancer Drug Screen. Data for the mlh1 rad18 strain (AID 175); conditions: S. cerevisiae mlh1 rad18 strain growth inhibition, hits give high values
Outline: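 Genetically defined yeast (DNA repair-deficient) exposed to compounds; growth inhibition determined relative to vehicle.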

[11] = NCI Yeast Anticancer Drug Screen. Data for the rad18 strain (AID 177); conditions: S. cerevisiae rad18 mutant growth inhibition, hits give high values
Outline: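 Vehicle-treated cultures served as the baseline for scoring compound-induced growth inhibition in DNA-repair-mutant yeast.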

[12] = NCI Yeast Anticancer Drug Screen. Data for the rad52 strain (AID 147);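 also: 0% = growth of vehicle-treated control cultures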; conditions: S. cerevisiae rad52 mutant growth inhibition, hits give high values
Outline: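 The repair-mutant yeast strain was incubated with compounds, then growth was read and inhibition derived relative to vehicle.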

[13] = NCI Yeast Anticancer Drug Screen. Data for the wt1 strain (AID 149);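 also: 0% = growth of vehicle-treated wt1 cultures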; conditions: S. cerevisiae wt1 strain (SPY 50644) growth inhibition, hits give high values
Outline: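 Compounds are added to wt1 yeast cultures. Growth is then measured. Inhibition is expressed relative to vehicle-treated controls.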

[14] = NCI Yeast Anticancer Drug Screen. Data for the rad50EPP+ strain (AID 151);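 also: 0% = growth of vehicle-treated control cultures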; conditions: S. cerevisiae rad50 mutant strain, hits give high values
Outline: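 Vehicle-normalised growth inhibition; rad50EPP+ yeast strain, altered in DNA damage repair, compound-treated.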

[15] = NCI Yeast Anticancer Drug Screen. Data for the mgt1 strain (AID 153); conditions: S. cerevisiae mgt1 mutant growth inhibition, hits give high values
Outline: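 Vehicle-normalized growth inhibition is determined in mgt1 yeast, a strain selected for a defined alteration in DNA repair or cell cycle control.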

[16] = NCI Yeast Anticancer Drug Screen. Data for the rad50 strain (AID 155);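 also: 0% = growth of vehicle-only cultures of the same strain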; conditions: S. cerevisiae rad50 strain growth inhibition, hits give high values
Outline: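 Inhibition values express reduced yeast growth in compound-treated cultures relative to vehicle-treated controls.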

[17] = at 5.0 µM (retest, dose inferred, filed as 0.5)
[18] = at 50.0 µM (retest, dose inferred, filed as 5.0)

Measured: growth inhibition

O=C1Nc2ccc(Br)cc2C1=Nc1cccnc1
active: [6]; [18] 94% | [6]; at 50.0 µM 86.6% | [6]; at 100.0 µM 82%
inactive: [1]; [17] 47% | [1]; at 11.0 µM -41% | [1]; at 33.0 µM -31% | [1]; [18] 53% | [1]; at 50.0 µM 39.2% | [1]; at 100.0 µM -12% | [2]; at 1.2 µM -55% | [2]; at 3.7 µM -61% | [2]; at 11.0 µM -60% | [2]; at 33.0 µM -48% | [2]; at 100.0 µM -47% | [3]; [17] -3% | [3]; [18] 32% | [3]; at 50.0 µM 37.5% | [4]; at 1.2 µM -5% | [4]; at 3.7 µM 3% | [4]; at 11.0 µM -18% | [4]; at 33.0 µM -8% | [4]; at 100.0 µM 1% | [5]; [17] 32% | [5]; [18] 27% | [5]; at 50.0 µM 10.4% | [6]; at 1.2 µM -53% | [6]; at 3.7 µM -47% | [6]; [17] 33% | [6]; at 11.0 µM -38% | [6]; at 33.0 µM 10% | [7]; at 1.2 µM -21% | [7]; at 3.7 µM -24% | [7]; at 11.0 µM -20% | [7]; at 33.0 µM -30% | [7]; at 100.0 µM -27% | [8]; at 1.2 µM -25% | [8]; at 3.7 µM -15% | [8]; at 11.0 µM -42% | [8]; at 33.0 µM -39% | [8]; at 100.0 µM -31% | [9]; at 1.2 µM -32% | [9]; at 3.7 µM -41% | [9]; at 11.0 µM -21% | [9]; at 33.0 µM -29% | [9]; at 100.0 µM -18% | [10]; [17] 31% | [10]; [18] 46% | [10]; at 50.0 µM 35.4% | [11]; at 1.2 µM -28% | [11]; at 3.7 µM -39% | [11]; at 11.0 µM -32% | [11]; at 33.0 µM -36% | [11]; at 100.0 µM -26%

CN1C(=O)C(CC(=O)O)NC1=S (centres undefined)
active: [9]; at 100.0 µM 70%
inactive: [12]; at 1.2 µM 0% | [12]; at 3.7 µM 0% | [12]; at 11.0 µM -1% | [12]; at 33.0 µM 6% | [12]; at 100.0 µM 22% | [13]; at 1.2 µM -2% | [13]; at 3.7 µM -2% | [13]; at 11.0 µM 1% | [13]; at 33.0 µM 3% | [13]; at 100.0 µM 11% | [14]; at 1.2 µM -1% | [14]; at 3.7 µM -3% | [14]; at 11.0 µM -2% | [14]; at 33.0 µM -10% | [14]; at 100.0 µM -5% | [15]; at 1.2 µM -3% | [15]; at 3.7 µM -2% | [15]; at 11.0 µM 1% | [15]; at 33.0 µM 21% | [15]; at 100.0 µM 27% | [16]; at 1.2 µM -1% | [16]; at 3.7 µM -2% | [16]; [17] 20% | [16]; at 11.0 µM 2% | [16]; at 33.0 µM 9% | [16]; [18] 14% | [16]; at 50.0 µM 61.9% | [16]; at 100.0 µM 25% | [1]; at 1.2 µM 1% | [1]; at 3.7 µM 3% | [1]; [17] 2% | [1]; at 11.0 µM 4% | [1]; at 33.0 µM 15% | [1]; [18] 27% | [1]; at 50.0 µM 33.9% | [1]; at 100.0 µM 47% | [2]; at 1.2 µM 0% | [2]; at 3.7 µM 0% | [2]; at 11.0 µM -1% | [2]; at 33.0 µM 16% | [2]; at 100.0 µM 39% | [3]; [17] -1% | [3]; [18] 17% | [3]; at 50.0 µM 58.2% | [4]; at 1.2 µM -3% | [4]; at 3.7 µM -3% | [4]; at 11.0 µM -1% | [4]; at 33.0 µM -2% | [4]; at 100.0 µM 2% | [5]; [17] -10% | [5]; [18] 12% | [5]; at 50.0 µM 2.1% | [6]; at 1.2 µM -4% | [6]; at 3.7 µM -7% | [6]; [17] -10% | [6]; at 11.0 µM -3% | [6]; at 33.0 µM 3% | [6]; [18] 2% | [6]; at 50.0 µM 65.8% | [6]; at 100.0 µM 43% | [7]; at 1.2 µM -2% | [7]; at 3.7 µM 0% | [7]; at 11.0 µM 3% | [7]; at 33.0 µM 7% | [7]; at 100.0 µM 20% | [8]; at 1.2 µM -2% | [8]; at 3.7 µM 0% | [8]; at 11.0 µM 4% | [8]; at 33.0 µM 11% | [8]; at 100.0 µM 46% | [9]; at 1.2 µM 0% | [9]; at 3.7 µM 5% | [9]; at 11.0 µM 9% | [9]; at 33.0 µM 24% | [10]; [17] -11% | [10]; [18] 62% | [10]; at 50.0 µM 25.7% | [11]; at 1.2 µM 1% | [11]; at 3.7 µM 0% | [11]; at 11.0 µM -9% | [11]; at 33.0 µM 15% | [11]; at 100.0 µM 45%

CC1CCC(C2=CSC3CCCCC3N2)CC1 (centres undefined)
inactive: [12]; at 1.2 µM 21% | [12]; at 3.7 µM 21% | [12]; at 11.0 µM 21% | [12]; at 33.0 µM 37% | [13]; at 1.2 µM 14% | [13]; at 3.7 µM -2% | [13]; at 11.0 µM 3% | [13]; at 33.0 µM 31% | [13]; at 100.0 µM 65% | [14]; at 1.2 µM 1% | [14]; at 3.7 µM -14% | [14]; at 11.0 µM -8% | [14]; at 33.0 µM 14% | [15]; at 1.2 µM -1% | [15]; at 3.7 µM 4% | [15]; at 11.0 µM 9% | [15]; at 33.0 µM 32% | [16]; at 1.2 µM 16% | [16]; at 3.7 µM 23% | [16]; [17] 17% | [16]; at 11.0 µM 20% | [16]; at 33.0 µM 37% | [16]; [18] 13% | [16]; at 50.0 µM 43% | [1]; at 1.2 µM -36% | [1]; at 3.7 µM 5% | [1]; [17] -6% | [1]; at 11.0 µM 3% | [1]; at 33.0 µM 14% | [1]; at 50.0 µM 56.5% | [2]; at 1.2 µM -20% | [2]; at 3.7 µM -16% | [2]; at 11.0 µM -11% | [2]; at 33.0 µM -6% | [3]; [17] -4% | [3]; [18] 28% | [3]; at 50.0 µM 51.1% | [4]; at 1.2 µM -3% | [4]; at 3.7 µM 13% | [4]; at 11.0 µM 0% | [4]; at 33.0 µM 22% | [4]; at 100.0 µM 45% | [5]; [17] 32% | [5]; [18] 42% | [5]; at 50.0 µM 11.6% | [6]; at 1.2 µM 5% | [6]; at 3.7 µM -4% | [6]; [17] 42% | [6]; at 11.0 µM 5% | [6]; at 33.0 µM 29% | [6]; at 50.0 µM 66% | [7]; at 1.2 µM -8% | [7]; at 3.7 µM -3% | [7]; at 11.0 µM -4% | [7]; at 33.0 µM 19% | [8]; at 1.2 µM 6% | [8]; at 3.7 µM 4% | [8]; at 11.0 µM 11% | [8]; at 33.0 µM 28% | [9]; at 1.2 µM 15% | [9]; at 3.7 µM 5% | [9]; at 11.0 µM 14% | [9]; at 33.0 µM 35% | [9]; at 100.0 µM 67% | [10]; [17] 7% | [10]; at 50.0 µM 38.8% | [11]; at 1.2 µM -5% | [11]; at 3.7 µM -6% | [11]; at 11.0 µM -6% | [11]; at 33.0 µM 3% | [11]; at 100.0 µM 45%
active: [12]; at 100.0 µM 78% | [14]; at 100.0 µM 71% | [15]; at 100.0 µM 91% | [16]; at 100.0 µM 74% | [1]; [18] 71% | [1]; at 100.0 µM 80% | [2]; at 100.0 µM 76% | [6]; [18] 84% | [6]; at 100.0 µM 73% | [7]; at 100.0 µM 74% | [8]; at 100.0 µM 74% | [10]; [18] 85%
